Compounds without any hit were thinned out: in the full panel of roughly 79,000, 15% have a hit. A number with no mark means an inactive call. Active and inactive are the calls of the source. No stated cut-off is given here; in the data, active means growth inhibition above about 70%; inactive means the rest. Where a SMILES comes first, the peptide text is derived from it. [ ]: non-standard residue; d: D form. The star is where a group is joined. ξ: configuration not given here. X15 = COc1ccc(C(N*)c2ccc(OC)cc2)cc1; NMeF = CN[C@@H](Cc1ccccc1)C(=O)O; NMeD = CN[C@@H](CC(=O)O)C(=O)O; NMeV = CN[C@H](C(=O)O)C(C)C; ξNMeV = CNC(C(=O)O)C(C)C; Boc = CC(C)(C)OC(=O)*; ξNMeA = CNC(C)C(=O)O; ξV = CC(C)C(N)C(=O)O
Key:
[1] = NCI Yeast Anticancer Drug Screen. Data for the rad50 strain (AID 155);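 further: 0% = growth of vehicle-only cultures of the same strain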; conditions: S. cerevisiae rad50 strain growth inhibition; at 50.0 µM; active compounds read high
How it was run: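 Relative growth inhibition (compound vs vehicle) was measured in yeast with a defined repair-gene alteration.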

[2] = NCI Yeast Anticancer Drug Screen. Data for the mec2-1 strain (AID 157); conditions: S. cerevisiae mec2-1 strain, at 50.0 µM, active compounds read high
How it was run: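 Yeast mec2-1 mutant treated with compound. Readout: growth inhibition vs vehicle controls.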

[3] = NCI Yeast Anticancer Drug Screen. Data for the sgs1 mgt1 strain (AID 161);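 further: 0% = growth of cultures given vehicle only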; conditions: S. cerevisiae sgs1 mgt1 strain, at 50.0 µM, active compounds read high
How it was run: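 Inhibition of yeast growth, normalised to vehicle-treated controls, is reported for a strain bearing genetic alterations in DNA damage repair.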

[4] = NCI Yeast Anticancer Drug Screen. Data for the cln2 rad14 strain (AID 165);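 further: 0% = growth equal to vehicle treated cultures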; conditions: S. cerevisiae cln2 rad14 strain, at 50.0 µM, active compounds read high
How it was run: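 cln2 rad14 yeast strain; compound exposure; growth inhibition read vs vehicle controls.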

[5] = NCI Yeast Anticancer Drug Screen. Data for the bub3 strain (AID 167); conditions: S. cerevisiae bub3 mutant strain, at 50.0 µM, active compounds read high
How it was run: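 Screening used yeast with an engineered genetic alteration affecting cell cycle control. Compound-exposed cultures were compared with vehicle cultures, and reduced growth was taken as inhibition.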

[6] = NCI Yeast Anticancer Drug Screen. Data for the mlh1 rad18 strain (AID 175); conditions: S. cerevisiae mlh1 rad18 strain growth inhibition; at 50.0 µM; active compounds read high
How it was run: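 Yeast w/ defined DNA-repair lesions; compound exposure; growth vs vehicle controls → % inhibition.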

Cc1ccc(S(=O)(=O)N/N=C2/C(=N/NS(=O)(=O)c3ccc(C)cc3)C3CCC2C3)cc1
growth inhibition [1]: 6.7%
growth inhibition [2]: 4.85%
growth inhibition [3]: -2.75%
growth inhibition [4]: -29.2%
growth inhibition [5]: -1.7%
growth inhibition [6]: -6.45%

CCCCCCCCCCCCCCCC/C=C\CCCCCCCCCCCCCCCCC
growth inhibition [1]: -7.8%
growth inhibition [2]: -18.1%
growth inhibition [3]: -0.85%
growth inhibition [4]: 17.3%
growth inhibition [5]: 2.25%
growth inhibition [6]: -13.1%

CC1=CCC(C#N)N(C)C1c1ccccc1 (stereo unspecified)
growth inhibition [1]: 2%
growth inhibition [2]: -5.25%
growth inhibition [3]: -13.4%
growth inhibition [4]: -48.1%
growth inhibition [5]: -12.3%
growth inhibition [6]: 8.85%

O=C1OC2(c3ccc(O)cc3Oc3cc(O)ccc32)C2C3CCC(O3)C12 (stereo unspecified)
growth inhibition [1]: 52.2%
growth inhibition [2]: 38.2%
growth inhibition [3]: 42.2%
growth inhibition [4]: 27%
growth inhibition [5]: 37.2%
growth inhibition [6]: 40.4%

O=P1(O)c2ccccc2CSCc2ccccc21
growth inhibition [1]: 24.4%
growth inhibition [2]: -7.35%
growth inhibition [3]: -11.8%
growth inhibition [4]: -2.8%
growth inhibition [5]: -2.65%
growth inhibition [6]: -31.8%

NC(N)=Nc1cccc2ccccc12
growth inhibition [1]: -1.45%
growth inhibition [2]: 0.85%
growth inhibition [3]: -5.65%
growth inhibition [4]: -12.8%
growth inhibition [5]: -0.45%
growth inhibition [6]: -5.15%

COc1cc(C=O)cc(O)c1O
growth inhibition [1]: 11.8%
growth inhibition [2]: 3.05%
growth inhibition [3]: -10.6%
growth inhibition [4]: -19.2%
growth inhibition [5]: -1.9%
growth inhibition [6]: -0.6%

Nc1cc(C(=O)O)c2ccccc2c1
growth inhibition [1]: 4.5%
growth inhibition [2]: -6.95%
growth inhibition [3]: -5.7%
growth inhibition [4]: -16.8%
growth inhibition [5]: 3.45%
growth inhibition [6]: 5.15%

COC1/C=C\OC2(C)Oc3c(C)c(O)c4c(O)c(c5c(c4c3C2=O)NC2(CCN(C)CC2)N=5)=NC(=O)/C(C)=C\C=C\C(C)C(O)C(C)C(O)C(C)C(OC(C)=O)C1C (stereo unspecified)
growth inhibition [1]: 2.85%
growth inhibition [2]: 3%
growth inhibition [3]: -1%
growth inhibition [4]: 10.3%
growth inhibition [5]: 7%
growth inhibition [6]: 3.25%

C/C=C(/C)C(C#N)(CCC)C(=O)OCC (stereo unspecified)
growth inhibition [1]: 5.9%
growth inhibition [2]: -12.4%
growth inhibition [3]: -8.7%
growth inhibition [4]: 3%
growth inhibition [5]: -9.85%
growth inhibition [6]: 11.3%

CCCCCCCCCC(=O)N/N=C/c1c[nH]c2ccccc12
growth inhibition [1]: 0.95%
growth inhibition [2]: 28.4%
growth inhibition [3]: 20.7%
growth inhibition [4]: -8.75%
growth inhibition [5]: 29.1%
growth inhibition [6]: 21.9%

COc1ccc(/C=C2\CCC(C)(CN(C)C)C2=O)cc1 (stereo unspecified)
growth inhibition [1]: 36.5%
growth inhibition [2]: 14.6%
growth inhibition [3]: 8.15%
growth inhibition [4]: 21.1%
growth inhibition [5]: 4.35%
growth inhibition [6]: 43%

COCc1ccnn1-c1ccccc1C
growth inhibition [1]: -5.85%
growth inhibition [2]: 13.5%
growth inhibition [3]: 9.3%
growth inhibition [4]: -8.45%
growth inhibition [5]: 5.2%
growth inhibition [6]: -6.05%

Cc1oc2ccccc2c(=O)c1CO
growth inhibition [1]: -12.6%
growth inhibition [2]: 13.2%
growth inhibition [3]: 2%
growth inhibition [4]: -9.85%
growth inhibition [5]: -11.1%
growth inhibition [6]: -12.2%

Cc1cc2c(cc1C)NC1=C(N2)OC(c2ccc(Cl)cc2)C1=O (stereo unspecified)
growth inhibition [1]: 19.9%
growth inhibition [2]: 16.2%
growth inhibition [3]: 44.6%
growth inhibition [4]: 2%
growth inhibition [5]: 21.1%
growth inhibition [6]: 44.1%

O=C1NC(CN2CCC(O)CC2)C(=O)NC1CN1CCC(O)CC1 (stereo unspecified)
growth inhibition [1]: 0.6%
growth inhibition [2]: 7.7%
growth inhibition [3]: -10.2%
growth inhibition [4]: 2.4%
growth inhibition [5]: -1.05%
growth inhibition [6]: -0.35%

Nc1ccc(OCCCc2c(N)nc(N)nc2N)c(Cl)c1
growth inhibition [1]: 98% (active)
growth inhibition [2]: 99.1% (active)
growth inhibition [3]: 99.3% (active)
growth inhibition [4]: 98.2% (active)
growth inhibition [5]: 98.3% (active)
growth inhibition [6]: 98.5% (active)

O=C(c1ccccc1)c1ccncc1
growth inhibition [1]: 28.2%
growth inhibition [2]: -4.4%
growth inhibition [3]: -27.2%
growth inhibition [4]: -1%
growth inhibition [5]: -1.9%
growth inhibition [6]: -3.1%

c1ccc2c(c1)NC(C1OC3CCCN3C1C1Nc3ccccc3S1)S2 (stereo unspecified)
growth inhibition [1]: -43.2%
growth inhibition [2]: -6%
growth inhibition [3]: -28.6%
growth inhibition [4]: -1.5%
growth inhibition [5]: -14.1%
growth inhibition [6]: -24.4%

CC(c1ccccc1)n1cnc2c(N(CCO)CCO)ncnc21 (stereo unspecified)
growth inhibition [1]: 2.5%
growth inhibition [2]: -1.6%
growth inhibition [3]: 9.45%
growth inhibition [4]: -4.05%
growth inhibition [5]: 9.85%
growth inhibition [6]: 11.7%

Cc1nc(N)[nH]c(=O)c1CCCNc1ccc(CCCCCCC2(CCl)OCCO2)cc1
growth inhibition [1]: 12.4%
growth inhibition [2]: -0.15%
growth inhibition [3]: 1.45%
growth inhibition [4]: 2.9%
growth inhibition [5]: 17.4%
growth inhibition [6]: -9.4%

CCC1CN2CCc3cc(OC)c(OC)cc3C2CC1O (stereo unspecified)
growth inhibition [1]: 1.3%
growth inhibition [2]: 40.4%
growth inhibition [3]: 20%
growth inhibition [4]: -3.1%
growth inhibition [5]: 44.4%
growth inhibition [6]: 27.9%

O=C(O)CCc1ccccc1C(=O)O
growth inhibition [1]: 19.6%
growth inhibition [2]: -19.6%
growth inhibition [3]: -2%
growth inhibition [4]: -9.8%
growth inhibition [5]: -10.1%
growth inhibition [6]: 9.5%

CCOC(=O)C1C=NC([N+](=O)[O-])=C1Br (stereo unspecified)
growth inhibition [1]: 0.15%
growth inhibition [2]: 24.8%
growth inhibition [3]: 13.4%
growth inhibition [4]: -4.25%
growth inhibition [5]: 18.4%
growth inhibition [6]: 9.15%

COc1ccc(C2SCC(=O)N2NC(=O)c2ccc(NC(C)=O)cc2)cc1 (stereo unspecified)
growth inhibition [1]: -50%
growth inhibition [2]: -49.5%
growth inhibition [3]: -62.5%
growth inhibition [4]: -8.9%
growth inhibition [5]: -21.7%
growth inhibition [6]: -61.5%

CC1=CCCC(C)(C)C1/C=C/C(=O)O (stereo unspecified)
growth inhibition [1]: 8.45%
growth inhibition [2]: -7.35%
growth inhibition [3]: -8.75%
growth inhibition [4]: -36.3%
growth inhibition [5]: -18.1%
growth inhibition [6]: -9.2%

O=C1c2ccccc2-c2nnsc21
growth inhibition [1]: -20.7%
growth inhibition [2]: -14.4%
growth inhibition [3]: 2.3%
growth inhibition [4]: -12.6%
growth inhibition [5]: -6.2%
growth inhibition [6]: 19.5%

CCOC(=O)CCC(NC(=O)c1ccc(Nc2cnc3cc(C(F)(F)F)ccc3n2)cc1)C(=O)OCC (stereo unspecified)
growth inhibition [1]: 0.1%
growth inhibition [2]: -12.8%
growth inhibition [3]: -5.85%
growth inhibition [4]: 19.9%
growth inhibition [5]: 3.4%
growth inhibition [6]: -4.65%

COc1ccc(C(NC(=O)C[C@@H](C(=O)N(C)C(C)C(=O)O)N(C)C(=O)[C@@H]2CCCN2C(=O)[C@H](C(C)C)N(C)C(=O)C(C(C)C)N(C)C(=O)[C@H](Cc2ccccc2)N(C)C(=O)C(NC(=O)OC(C)(C)C)C(C)C)c2ccc(OC)cc2)cc1 (stereo partly specified) (Boc-[ξV][NMeF][ξNMeV][NMeV]P[NMeD](X15)[ξNMeA]-OH)
growth inhibition [1]: -30.5%
growth inhibition [2]: -23.9%
growth inhibition [3]: -20.9%
growth inhibition [4]: -7.45%
growth inhibition [5]: -6.25%
growth inhibition [6]: -31.4%

Cc1cccc(Cl)c1NC(=O)Nc1ccc(C#N)cc1
growth inhibition [1]: 15.4%
growth inhibition [2]: -10.6%
growth inhibition [3]: 17.9%
growth inhibition [4]: 5.35%
growth inhibition [5]: -3.45%
growth inhibition [6]: -1%

CCOC(=O)C(C)Oc1ccc(Cn2ccnn2)cc1 (stereo unspecified)
growth inhibition [1]: -20.1%
growth inhibition [2]: -1.25%
growth inhibition [3]: 15.9%
growth inhibition [4]: -4.05%
growth inhibition [5]: 3.1%
growth inhibition [6]: 6.25%

CCCCSc1nc2ccccc2c(=O)[nH]1
growth inhibition [1]: -10.7%
growth inhibition [2]: -13%
growth inhibition [3]: -4.6%
growth inhibition [4]: 13.3%
growth inhibition [5]: 9.3%
growth inhibition [6]: 3.1%

O=C(c1cccc(C(F)(F)F)c1)c1ccccc1Cc1ccccc1
growth inhibition [1]: 3.85%
growth inhibition [2]: 13.9%
growth inhibition [3]: 12.2%
growth inhibition [4]: -28.1%
growth inhibition [5]: 14.2%
growth inhibition [6]: 42%

Cc1cccc(C)c1NC(=S)NC1CC(C)CC(C)(C)C1 (stereo unspecified)
growth inhibition [1]: 41.2%
growth inhibition [2]: 50.5%
growth inhibition [3]: 76.7% (active)
growth inhibition [4]: 57.9%
growth inhibition [5]: 63%
growth inhibition [6]: 50.3%

COC(=O)c1ccccc1CC1Cc2cc3c(cc2C1)CCC3
growth inhibition [1]: 20.5%
growth inhibition [2]: 7.1%
growth inhibition [3]: -0.7%
growth inhibition [4]: 12.9%
growth inhibition [5]: 4.3%
growth inhibition [6]: 5.45%

CCCC(Sc1nc(N)nc2nc[nH]c12)C(=O)O (stereo unspecified)
growth inhibition [1]: -18.7%
growth inhibition [2]: -10.2%
growth inhibition [3]: -26.3%
growth inhibition [4]: -24.3%
growth inhibition [5]: -29%
growth inhibition [6]: 4.9%

COC(=O)[C@H](Cc1c[nH]c2ccccc12)NP(=O)(OCCC#N)OCC1OC(n2cc(C)c(=O)[nH]c2=O)CC1N=[N+]=[N-] (stereo partly specified)
growth inhibition [1]: -13.6%
growth inhibition [2]: -33.1%
growth inhibition [3]: -23.4%
growth inhibition [4]: -13.3%
growth inhibition [5]: -30.8%
growth inhibition [6]: -65%

C=C1C(C2(C)C=CC(=O)OC3(C)COC(=O)CC32)C(OC=O)C(OC(=O)C(O)C(C)CC)C2(C)C(c3ccoc3)CC(OC(C)=O)C12O (stereo unspecified)
growth inhibition [1]: 7.9%
growth inhibition [2]: -5.2%
growth inhibition [3]: -4.65%
growth inhibition [4]: -0.45%
growth inhibition [5]: 16.3%
growth inhibition [6]: -21.4%

CC[O-].CC[O-].O=C([CH-]C(=O)c1ccccc1)CCCCCCCCC(=O)[CH-]C(=O)c1ccccc1.[Ti+4]
growth inhibition [1]: -37.5%
growth inhibition [2]: -22.3%
growth inhibition [3]: 5.1%
growth inhibition [4]: 13.2%
growth inhibition [5]: 2.85%
growth inhibition [6]: 0.5%

CC(=O)Nc1ccc(S(=O)(=O)Nc2cc(Cl)cc(Cl)c2)cc1
growth inhibition [1]: 15.7%
growth inhibition [2]: -10.2%
growth inhibition [3]: -0.05%
growth inhibition [4]: 8.75%
growth inhibition [5]: 2.1%
growth inhibition [6]: -7.1%

CCC1(C)CC(C)(C)c2ccc(C)cc21 (stereo unspecified)
growth inhibition [1]: -0.8%
growth inhibition [2]: -2.75%
growth inhibition [3]: -6.4%
growth inhibition [4]: -9.2%
growth inhibition [5]: -2.9%
growth inhibition [6]: -2.25%
